# PubChem BioAssay
# The source made the active and inactive calls.
# How the values were obtained:
# [1] = tested on: Plasmodium falciparum Sir2 (PF13_0152, Sir2A); assay: Plasmodium falciparum Sir2A binding compounds – biochemical, small-molecule microarray, 635 nm fluorescence, primary screen (AID 1098); details: fluorescence 635 nm, higher = more signal;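 note: score merges spot fluorescence intensity with its signal-to-noise ratio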
# [2] = probe aDKK1 binding to arrayed compounds – biochemical, biotinylated probe, 635/667 nm fluorescence, primary screen (AID 1099); details: small-molecule microarray, higher = more signal;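 note: score merges 667nm spot fluorescence with signal to noise across triplicate slides; reference of the scale not given here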
# [3] = probe aCHRDL2 binding to arrayed compounds – biochemical, biotinylated probe, 635/667 nm fluorescence, primary screen (AID 1100); details: small-molecule microarray, higher = more signal
# [4] = change in splice reporter luminescence, either direction, cell-based, HEK293, spliceosome inhibition project, primary screen (AID 1101); details: HEK293 splicing luciferase reporter, 24 h, higher = more signal, called active from +8 up or from −8 down;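 note: HEK293 cells carrying a splicing-competent luciferase reporter gene; test concentration not given here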
# [5] = biological target: Fibroblast growth factor 10 (Homo sapiens) (UniProt O15520); assay: compounds binding fibroblast growth factor 10 – biochemical, small-molecule microarray, 635 nm fluorescence, primary screen (AID 1102); details: FGF10 binding, fluorescence 635 nm, higher = more signal
# [6] = tested on: glycogen synthase kinase-3 (GSK3A per assay name; protocol says GSK3B); assay: compounds binding glycogen synthase kinase-3 – biochemical, small-molecule microarray, 635 nm fluorescence, GSK3A, primary screen (AID 1103); details: fluorescence 635 nm, higher = more signal; note: the record names both GSK3A and GSK3B
# [7] = biological target: Epidermal growth factor receptor (Homo sapiens) (UniProt P00533); assay: compounds binding epidermal growth factor receptor – biochemical, small-molecule microarray, 635 nm fluorescence, primary screen (AID 1104); details: EGFR binding, higher = more signal;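 note: score merges 667 nm emission intensity with spot signal to noise over triplicate slides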
# [8] = biological target: Follistatin-related protein 3 (Homo sapiens) (UniProt O95633); assay: compounds binding follistatin-related protein 3 – biochemical, small-molecule microarray, 635 nm fluorescence, primary screen (AID 1105); details: FSTL3 binding, higher = more signal;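 note: score merges emission near 667 nm and signal to noise per printed spot across three slides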
# [9] = biological target: Dickkopf-related protein 1 (Homo sapiens) (UniProt O94907); assay: small molecules binding DKK1 protein – biochemical, small-molecule microarray, 635 nm fluorescence scan, primary screen (AID 1106); details: higher = more signal;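 note: score merges emission near 667 nm with signal to noise over three replicate slides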
# [10] = tested on: Inhibin beta A chain (activin A); assay: small molecules binding activin A – biochemical, small-molecule microarray, 635 nm fluorescence scan, primary screen (AID 1107); details: INHBA, higher = more signal;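 note: mouse activin A protein probed at 4.33 µg/mL on printed slides; score merges bound-protein fluorescence near 667 nm with spot signal-to-noise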
# Chain of Follistatin-related protein 3 (Homo sapiens) (O95633 whole entry, looked up): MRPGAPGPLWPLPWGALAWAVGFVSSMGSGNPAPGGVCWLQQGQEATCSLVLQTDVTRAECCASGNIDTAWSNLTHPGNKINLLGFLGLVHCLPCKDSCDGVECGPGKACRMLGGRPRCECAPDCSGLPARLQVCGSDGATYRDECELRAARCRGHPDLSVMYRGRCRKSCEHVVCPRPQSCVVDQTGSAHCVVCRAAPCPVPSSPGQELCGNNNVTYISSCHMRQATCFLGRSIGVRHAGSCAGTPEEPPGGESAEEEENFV
# Chain of Dickkopf-related protein 1 (Homo sapiens) (O94907 whole entry, looked up): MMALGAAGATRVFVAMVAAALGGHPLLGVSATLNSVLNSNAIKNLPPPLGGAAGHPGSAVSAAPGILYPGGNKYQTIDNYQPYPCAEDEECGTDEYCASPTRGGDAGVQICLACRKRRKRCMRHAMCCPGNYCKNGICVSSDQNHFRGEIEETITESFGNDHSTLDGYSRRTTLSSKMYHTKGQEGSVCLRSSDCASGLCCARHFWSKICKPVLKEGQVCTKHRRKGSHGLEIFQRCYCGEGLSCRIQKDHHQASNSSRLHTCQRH
# Chain of Epidermal growth factor receptor (Homo sapiens) (P00533 whole entry, looked up): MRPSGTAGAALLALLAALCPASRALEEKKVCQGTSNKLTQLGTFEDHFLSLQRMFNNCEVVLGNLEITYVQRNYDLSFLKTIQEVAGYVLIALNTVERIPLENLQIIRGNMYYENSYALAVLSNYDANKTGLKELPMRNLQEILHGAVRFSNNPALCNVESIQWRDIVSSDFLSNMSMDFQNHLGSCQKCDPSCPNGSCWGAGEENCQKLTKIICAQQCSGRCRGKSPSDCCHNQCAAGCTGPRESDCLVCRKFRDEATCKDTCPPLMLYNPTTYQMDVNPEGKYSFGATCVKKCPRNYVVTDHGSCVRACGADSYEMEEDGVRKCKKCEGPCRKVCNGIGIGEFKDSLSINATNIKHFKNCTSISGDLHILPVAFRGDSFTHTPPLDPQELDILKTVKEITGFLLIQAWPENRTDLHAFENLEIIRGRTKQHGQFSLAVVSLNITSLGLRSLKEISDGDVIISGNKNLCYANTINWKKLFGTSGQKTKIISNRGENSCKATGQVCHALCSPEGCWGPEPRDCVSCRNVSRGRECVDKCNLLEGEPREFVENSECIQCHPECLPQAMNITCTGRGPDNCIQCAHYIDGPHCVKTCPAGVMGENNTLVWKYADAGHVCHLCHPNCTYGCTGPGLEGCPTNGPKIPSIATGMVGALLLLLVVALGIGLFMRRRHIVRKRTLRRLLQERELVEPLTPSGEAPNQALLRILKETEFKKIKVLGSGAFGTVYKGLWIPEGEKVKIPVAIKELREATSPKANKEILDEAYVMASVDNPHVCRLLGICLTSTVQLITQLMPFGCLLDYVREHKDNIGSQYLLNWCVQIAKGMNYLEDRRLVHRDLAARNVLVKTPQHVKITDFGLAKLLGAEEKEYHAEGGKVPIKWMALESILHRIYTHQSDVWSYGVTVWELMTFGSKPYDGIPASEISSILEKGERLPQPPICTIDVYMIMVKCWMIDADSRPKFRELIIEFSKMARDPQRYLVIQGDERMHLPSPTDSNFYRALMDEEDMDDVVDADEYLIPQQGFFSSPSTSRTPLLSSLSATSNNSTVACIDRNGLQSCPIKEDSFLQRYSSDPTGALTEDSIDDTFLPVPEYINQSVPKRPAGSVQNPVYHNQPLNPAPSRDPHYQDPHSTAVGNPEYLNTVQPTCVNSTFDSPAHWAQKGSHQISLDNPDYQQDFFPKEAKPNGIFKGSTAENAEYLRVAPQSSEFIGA
# Chain of Fibroblast growth factor 10 (Homo sapiens) (O15520 whole entry, looked up): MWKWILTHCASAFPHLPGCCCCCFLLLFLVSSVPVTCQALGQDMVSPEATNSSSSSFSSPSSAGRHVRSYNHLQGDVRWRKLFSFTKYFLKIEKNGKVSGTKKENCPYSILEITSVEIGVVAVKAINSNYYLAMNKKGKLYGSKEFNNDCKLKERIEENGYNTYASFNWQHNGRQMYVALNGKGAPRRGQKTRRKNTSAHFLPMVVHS
SMILES,composite z-score [1],composite z-score [2],composite z-score [3],z-score [4],composite z-score [5],composite z-score [6],composite z-score [7],composite z-score [8],composite z-score [9],composite z-score [10]
COc1ccc(COC(=O)NN=C2C[C@@H](O)[C@@H](O)[C@@H]3[C@@H]4C(=O)N(C(C)(C)C)C(=O)[C@@H]4CC[C@@H]23)cc1,0.182,-0.163,-0.64,0.992 (inactive),0.189,0.787,0.314,0.967,1.16,-0.105
CC(C)C(=O)N[C@H]1CCCN1C(=O)C=Cc1ccccc1,0.0571,-0.0477,-0.43,0.539 (inactive),1.07,0.823,0.43,0.722,0.634,0.0551
COC(=O)C1=C(C)N(Cc2ccccc2)C2=C3C(=O)OCC[C@@H]3[C@@](O)(C(=O)OC)C(=O)N2[C@@H]1c1ccccc1,0.126,-0.117,-0.538,-0.403 (inactive),0.325,0.51,0.526,0.495,0.563,0.312
Cc1ccc2[nH]c3nc(CCCn4ccnc4-c4ccccc4)nnc3c2c1,0.663,-0.28,-0.0165,-0.128 (inactive),0.632,1.22,0.32,1.31,0.869,-0.739
COCCNC(=O)OCC1CCCC2(CC(OC(=O)NCc3cccc4ccccc34)CC(CCC(=O)N[C@@H](C)C(=O)OC)O2)O1 (stereo not given in full),0.798,-0.252,-0.589,-0.674 (inactive),1.06,1.22,0.709,0.781,0.735,-0.0341
CC(C)[C@@H](OCc1ccccc1)[C@H](C)C=NO[C@@H](C)c1cn([C@H](CO)Cc2ccccc2)nn1,0.38,-0.215,-0.357,0.357 (inactive),-0.045,0.148,-0.0006,0.105,-0.477,-0.245
Cc1ccc(S(=O)(=O)N[C@@H]2COC(=O)CC=C[C@@H](C)[C@H](NS(=O)(=O)c3ccc(C)cc3)COC(=O)[C@H](C)NC(=O)CC=C[C@H]2C)cc1,-0.267,-0.472,-0.684,-0.294 (inactive),-0.0861,-0.0951,0.0994,0.129,0.123,1.27
COC(=O)[C@@H]1CC[C@H](C)[C@@H](c2ccc(Br)cc2)N1C[C@@H](O)CN=[N+]=[N-],0.0292,-0.0196,-0.304,-1.34 (inactive),0.189,0.078,0.532,0.0985,0.356,-0.28
CC(=O)OC[C@H]1O[C@H](CC=NOC[C@@H](O)[C@H]2O[C@@H]3OC(C)(C)O[C@@H]3[C@H]2O)C=C[C@@H]1OC(C)=O,0.8,-0.0771,-0.351,-0.136 (inactive),0.771,0.529,0.317,0.451,0.375,-0.115
CC(C)(C)N1C(=O)[C@H]2[C@H]3[C@H](O)[C@H](O)CC(=NOC[C@@H](O)COCc4ccco4)[C@@H]3CC[C@H]2C1=O,0.34,0.774,0.588,0.369 (inactive),0.249,-0.332,-0.144,-0.248,-0.272,0.426
CCN(CC)CC(O)CN1CCCCc2nc(C)c(C)cc21 (stereo not given),-0.145,-0.33,-0.485,-1.7 (inactive),0.507,0.709,0.256,0.42,0.701,0.29
O=C1[C@H]2[C@H]3[C@H](O)[C@H](O)CC(=NO[C@@H]4O[C@H](CO)[C@@H](O)[C@H](O)[C@H]4O)[C@H]3CC[C@H]2C(=O)N1C[C@@H]1CCCO1,0.323,-0.273,-0.344,0.0676 (inactive),0.0269,-0.027,0.522,0.0553,-0.0079,-0.915
CO[C@H]1COC(=O)[C@H](C)COC(=O)[C@H](C)NC(=O)CC=C[C@H]1C,0.378,-0.579,-1.42,0.0547 (inactive),1.07,1.24,1.54,1.51,1.28,0.843
COc1ccc(O[C@H]2C=C[C@@H](c3ccccc3)O[C@@H]2CON=C2c3cc(OC)ccc3O[C@H](c3cccc(OC)c3)[C@H]2O)cc1,-0.177,0.242,-0.279,0.65 (inactive),0.886,0.192,0.531,0.589,0.434,-0.393
COC(=O)[C@@H]1CC[C@H](C)[C@@H](c2ccc(C)cc2)N1C(=O)c1ccc(C=NOC[C@H]2O[C@H](c3ccccc3)C=C[C@@H]2Oc2ccc(OC)cc2)cc1,0.198,-0.0428,-0.32,-0.0767 (inactive),0.3,-0.245,0.331,-0.189,0.15,1.24
CC(C)CON=C1C[C@@H](O)[C@@H](O)[C@@H]2[C@@H]3C(=O)N(C(C)(C)C)C(=O)[C@@H]3CC[C@@H]12,1.08,-0.58,-1.35,-1.15 (inactive),0.156,1.25,0.85,0.85,1.95,0.418
CCN1C(=O)[C@H]2[C@H]3[C@H](O)[C@H](O)CC(=NOC(C)CN4CCCc5nc(C)c(C)cc54)[C@@H]3CC[C@H]2C1=O (stereo not given in full),0.333,0.0478,-0.598,0.189 (inactive),0.784,0.901,0.692,0.783,0.713,0.907
O=C1CCCC=C1C(O)c1ccc([N+](=O)[O-])cc1 (stereo not given),-0.805,-0.0341,-0.429,-0.337 (inactive),0.59,0.288,0.406,0.211,0.133,0.478
CCOC(=O)[C@H](CC(C)C)NC(=O)CCC1CC(OC(=O)NCCc2ccc(F)cc2)CC2(CCCC(COC(=O)NCCCN3CCCC3=O)O2)O1 (stereo not given in full),-0.0927,-0.234,-0.509,0.764 (inactive),0.93,0.519,0.261,0.572,0.946,-0.131
CC(=O)OC[C@H]1O[C@H](CCON=C(C)CCN2CCCc3nc(C)c(C)cc32)C=C[C@@H]1OC(C)=O,0.773,-0.108,-0.408,1.06 (inactive),0.932,1.24,0.986,1.16,0.735,0.965
COC(=O)[C@H](C)NC(=O)CCC1CC(OC(=O)NCc2ccc3c(c2)OCO3)CC2(CCCC(COC(=O)NCCCN3CCCC3=O)O2)O1 (stereo not given in full),0.842,-0.286,-0.189,0.245 (inactive),0.601,1.28,0.638,0.856,1.41,-0.109
CCN1C(C)=C(C(=O)OC)[C@@H](c2ccccc2)N2C(=O)[C@](O)(C(=O)OC)CC(C(C)=O)=C12,-0.166,-0.324,-0.745,0.15 (inactive),0.302,0.489,0.633,0.557,0.514,0.423
COC(=O)[C@H](C)NC(=O)CCC1CC(OC(=O)NCc2ccc3c(c2)OCO3)CC2(CCCC(COC(=O)NCCc3ccc(Cl)cc3)O2)O1 (stereo not given in full),0.207,-0.146,-0.589,-0.51 (inactive),0.382,0.591,0.351,0.762,1.87,0.219
COC(=O)[C@H](C)NC(=O)CCC1CC(OC(=O)NCc2ccc3c(c2)OCO3)CC2(CCCC(COC(=O)NCCC(C)C)O2)O1 (stereo not given in full),0.624,-0.076,-0.434,0.0265 (inactive),0.412,0.69,0.0295,0.505,0.205,-2.25
COC(=O)[C@H](C)NC(=O)CCC1CC(OC(=O)NCc2cccc3ccccc23)CC2(CCCC(COC(=O)NCc3cccc(C(F)(F)F)c3)O2)O1 (stereo not given in full),0.988,-0.0508,-0.134,-1.39 (inactive),0.908,0.611,0.473,0.677,0.303,-0.108
C#CCCCON=C1C[C@@H](O)[C@@H](O)[C@@H]2[C@@H]3C(=O)N(CC)C(=O)[C@@H]3CC[C@H]12,0.581,-0.189,-0.267,0.385 (inactive),0.301,-0.396,0.285,-0.331,0.209,-0.124
